Screening data from PubChem.
Rows were chosen to be rich in hits. Some 2.3% of all compounds tested hit in one or more screens of this group.
Rin1-Abl PPI inh = inhibitors of human Rin1-Abl protein interaction | P00519+Q13671 | AID 588664 | TR-FRET Rin1/Abl binding, biochemical | 360,000 compounds, 0.4% hits | inhibition, % at 7.35 µM; in the data active means inhibition above about 5%, passing the limit was not always enough
Rpn11 inh = inhibitors of human proteasome Rpn11 | O00487 | human 26S proteasome, Ub4-pepOG fluorescence polarization; 20S core pre-blocked with epoxomicin | inhibition, % at 20 µM | 360,000 compounds, 0.59% hits | AID 588493;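 active means inhibition at 20 µM, scaled to each plate's controls, above about 33%, limit read from the data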
TPT1 inh = blocks Candida albicans tRNA 2'-phosphotransferase. 300,000 compounds, 0.81% hits. inhibition, % at 5 µM. recombinant caTPT1, FP RNA substrate dephosphorylation. AID 1962;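 active means inhibition above the mean of all tested compounds plus 3 SD, set per screening campaign, cut at about 24% in these data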;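 further: plate controls were DMSO alone for no effect and ferristatin control at 100 nM for full effect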
Calb FLC = affects C. albicans growth with fluconazole; C. albicans CaCi-2 (fluconazole-resistant clinical isolate) + fluconazole, Alamar Blue growth, 48 h; growth inhibition, % (no concentration beside the values); 300,000 compounds, 0.57% hits; AID 1979;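 active means growth inhibition above about 58% in most replicates, limit read from the data, passing the limit was not always enough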;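 further: all wells also contain fluconazole at 8 µg/ml as a sub-toxic cotreatment; 0% = median of DMSO wells and 100% = median of geldanamycin control wells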
IDE cell inh = inhibitors of human insulin-degrading enzyme in cells; P14735; HEK cells, FAbetaB cleavage, fluorescence polarization; inhibition, % at 5.59 µM; 320,000 compounds, 0.41% hits; AID 434962;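 active means percent inhibition above the average of all tested compounds plus 3 SD, set per screening campaign, cut at about 16% in these data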;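 further: IDE supplied by intact live HEK cells; FP after avidin binding of uncleaved biotin substrate so inhibition keeps polarization high; 0% = DMSO wells and 100% = 60 µM reference IDE inhibitor Ii1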
IDE cell activ = boosts human insulin-degrading enzyme activity in HEK cells | P14735 | activation, % at 5.96 µM | FAbeta-B cleavage, fluorescence polarization; 0% vehicle, 100% cell-free pure enzyme wells | 340,000 compounds, 0.073% hits;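 active means activation above the mean of all tested compounds plus 3 SD, set per screening campaign, cut at about 17% in these data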
* = called active by the depositor; ? = inconclusive; . = no result given.

SMILES	Rin1-Abl PPI inh	Rpn11 inh	TPT1 inh	Calb FLC	IDE cell inh	IDE cell activ
COc1ccc(-c2nc(SCC(=O)Nc3nccs3)c(-c3ccc(Cl)cc3)[nH]2)cc1	-2	4	3	2	-5	0
COc1cc(C2c3cc4c(cc3OC(NCc3ccccc3)C2C)OCO4)cc(OC)c1OC (configuration not stated)	-2	4	.	.	.	4
OC(c1cc(F)cc(Cl)c1)c1ncc(-c2ccc3ccccc3c2)[nH]1 (configuration not stated)	0	-1	.	.	.	.
O=C(Nc1ccc2c(c1)OCO2)c1cc(C2CCCCN2C(=O)c2ccc3c(c2)CCO3)on1 (configuration not stated)	2	-12	.	.	.	.
CCOc1ccc(NC(=O)[C@@H]2CCC(=O)N2C2OC(=O)c3ccccc32)cc1 (some centres not stated)	3	-3	1	-1	-3	4
CCN(CC(=O)Nc1ccc(NC(C)=O)cc1)C(=O)c1cc(CN2C(=O)c3ccccc3C2=O)ccc1OC	3	-6	-2	-2	4	18*
CCOC(=O)Sc1nc2ncncc2[nH]1	3	1	.	.	.	-6
Cc1cc(O)ccc1NC(=S)NC(=O)c1cncc(Br)c1	-1	4	-1	87*	-1	-6
C[C@H](CO)N1C[C@H](C)[C@H](CN(C)Cc2cccc(F)c2)Oc2ncc(Br)cc2C1=O	1	-7	.	.	.	.
CN1/C(=C\C(=O)Nc2ccc(Cl)cc2)C(C)(C)c2ccccc21	1	9	3	-25	-1	3
O=C(NNC(=O)c1cc(-c2ccncc2)nc2ccccc12)c1ccccc1O	0	12	-3	86*	0	5
CCN(CC)C(=O)c1sc2nc(-c3cccs3)cc(-c3ccc(Cl)cc3)c2c1N	-4	37*	24	4	1	-4
COc1ccc(N=Nc2nc3ccc(Br)cc3n2C)cc1	-6	-199	-119	15	-9	28*
CC1(O)CC(c2ccc(Cl)cc2)=NN1C(=O)c1ccc([N+](=O)[O-])cc1 (configuration not stated)	6	-4	-3	95*	4	11
Cc1cc(C)c(C(=O)c2cccs2)c(C)c1	-2	-2	.	.	.	0
CCOc1ccc(CN(C(=O)c2oc3ccccc3c2C)C2CCS(=O)(=O)C2)cc1 (configuration not stated)	2	3	2	101*	-2	4
Cc1ccc(C)c(S(=O)(=O)c2c(C)cc(C)[nH]c2=O)c1	-2	-1	-2	7	6	5
CCCOc1ccc(C(=O)NNC(=S)NC(=O)c2cccs2)cc1	-5	16	1	93*	3	-4
CCOC(=O)c1cnc(Nc2nc3ccccc3o2)nc1CN1CCN(C)CC1	8	16	.	.	.	-7
COc1cc(C(CC(=O)Nc2ccccn2)N2Cc3ccccc3C2=O)cc(OC)c1OC (configuration not stated)	-1	2	-1	-9	6	1
Cc1cc(NC(=O)c2ccc([N+](=O)[O-])o2)ccc1NC(=O)c1ccco1	-2	-1	.	58*	.	2
NC(N)=N/N=C/c1ccc(OCc2ccccc2)cc1	-1	-4	0	-12	4	1
CCCN1CCN(CCCNC(=O)c2cc3c(=O)n(C)c4ccccc4c3n2C)CC1	-2	2	0	1	0	6
NC1=NC[C@H](CC2CCCCC2)N1CCc1cc(C(F)(F)F)cc(C(F)(F)F)c1	5	11	0	92*	3	26*
Cc1ccccc1NC(=S)NC(=O)c1cncc(Br)c1	0	-5	2	?	-3	6
SMILES	Rin1-Abl PPI inh	Rpn11 inh	TPT1 inh	Calb FLC	IDE cell inh	IDE cell activ
O=[N+]([O-])c1cc(CN2CCN(c3ccccc3)CC2)c(O)c2ncccc12	9	32	-1	100*	4	-1
O=C(CSc1nnc(-c2ccco2)n1Cc1ccccc1)OC1CCCCC1	-1	-9	1	97*	1	4
COc1ccc(C(=O)NNC2=C(C(=O)C(F)(F)F)CCC2)cc1	-2	-6	-3	0	0	.
C/C(=N\NC(=O)c1nn(C)c(C)c1Br)c1ccc(NC(=O)C2CCCC2)cc1	1	0	.	112*	.	3
O=C(O)c1ccccc1C(=O)NCc1ccc(F)cc1	-2	4	1	-8	2	2
O=C(NNc1ccccc1)C(CCO)C(=O)NNc1ccccc1	-2	1	-5	100*	-3	1
COC(=O)c1ccn(CSc2cc(Cl)ccc2Cl)n1	1	-7	.	.	4	2
S=C(NCCCN1CCOCC1)N1CCN(c2nc(-c3ccc(Cl)cc3)cs2)CC1	-3	4	-3	?	23*	-14
CN1CCCN(S(=O)(=O)c2ccccc2)c2nc3ccccc3nc21	0	10	.	.	.	11
Cc1nn(-c2ccccc2)c(N2CCCC2)c1/C=N/NC(=O)c1ccccc1O	-4	2	-2	91*	6	6
Cc1occc(=O)c1OC(=O)Nc1ccc(Cl)c(Cl)c1	1	42*	3	.	2	-1
CCn1c(SC(C)C(=O)NC2CCCC2)nc2cc(S(N)(=O)=O)ccc21 (configuration not stated)	1	-3	.	.	-1	2
COc1ccc(NC(=O)c2ccc([N+](=O)[O-])o2)cc1	-3	-2	-4	103*	4	8
CN1C[C@@H]2C(c3ccccc3)C3(c4ccccc4)CC2(C3)[C@H]1c1ccccc1 (some centres not stated)	1	-6	-2	110*	-2	3
Cc1ccc(OCc2cc(C(=O)NCc3cnn(-c4cccc(F)c4)c3)no2)cn1	3	3	0	78*	4	-4
CCOc1ccccc1Nc1nc(N)nc(CN2CCCCC2C)n1 (configuration not stated)	0	0	-3	-21	-6	7
CN(C(=O)c1ccc(NC(=O)Cc2ccc(NC(=O)C3CCN(C(=O)C4CC4)CC3)cc2)cc1)C1CCCC1	-4	2	.	.	.	3
